Measurements taken from PubChem BioAssay (NCATS).
Records with an inconclusive call do not appear. Activity calls are given as the source filed them. Calls follow the shape of the dose curve; as a rule, active = well fitted inhibition curve with a large enough effect; inconclusive = small, poorly fitted or top-dose-only effect; inactive = flat fitted curve, though single readings scatter.

How the values were obtained:
Test in all cases: qHTS profiling for inhibitors of Plasmodium falciparum proliferation (AID 504749); also: nearly all actives have a fitted effect of over 60% in size
Conditions in all cases: P. falciparum in erythrocytes, SYBR Green DNA, 72 h; series mostly up to 28.7 µM
AA1029 = test system: AA1029
In short: (§1)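 Quantitative HTS: compounds pinned into medium, infected erythrocytes added (0.3% parasitemia, 2.5% hematocrit), 72 h culture at 37 C under 5% CO2. Saponin/Triton lysis with SYBR Green I, overnight RT, then fluorescence read.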

AS120 = test system: AS120
In short: as §1

ATS95 = test system: ATS95
In short: as §1

CP217 = test system: CP217
In short: as §1

CP238 = test system: CP238
In short: as §1

CP247 = test system: CP247
In short: as §1

CP250 = test system: CP250
In short: as §1

CP252 = test system: CP252
In short: as §1

CP256 = test system: CP256
In short: as §1

CP260 = test system: CP260
In short: as §1

CP291 = test system: CP291
In short: as §1

CP335 = test system: CP335
In short: as §1

DFO2036 = test system: DFO2036
In short: as §1

DIV17 = test system: DIV17
In short: as §1

N140 = test system: N140
In short: as §1

P93_24 = test system: P93_24
In short: as §1

P94_40 = test system: P94_40
In short: as §1

SC27B = test system: SC27B
In short: as §1

TAB109 = test system: TAB109
In short: as §1

TAB165 = test system: TAB165
In short: as §1

Measured: Potency

CC1(C)S[C@@H]2[C@H](N)C(=O)N2C1C(=O)O (stereo not given in full)
inactive: all assays above

[S]=[Sb][S][Sb]=[S]
inactive: all assays above
